SK-BR-3 tox 24h – SK-BR-3 proliferation inhibitors; SK-BR-3 viability, CellTiter-Glo ATP luminescence, 24 h; hits give low values; viability, % at 10 µM; 0.47% of 41,000 active; AID 847;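 active = viability at or below the median of all test compounds minus 3 SD, in both replicates if run twice, cut at about 45% in these data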
Cdc25B block – inhibitors of human Cdc25B phosphatase; AID 368; 0.1% of 65,000 active; inhibition, %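 (compounds tested at 10 µM final in the well)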; recombinant Cdc25B, OMFP fluorescence Ex485/Em525; in the data active = inhibition above about 50%
MKP-1 inh – human dual specificity phosphatase 1 inhibition; inhibition, %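 (compounds tested at a single concentration somewhere between 10 and 100 µM)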; recombinant MKP-1, OMFP hydrolysis fluorescence; AID 374; 0.15% of 65,000 active;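 active = inhibition above about 50%, limit read from the data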
Target sequence (P28562 whole entry, looked up): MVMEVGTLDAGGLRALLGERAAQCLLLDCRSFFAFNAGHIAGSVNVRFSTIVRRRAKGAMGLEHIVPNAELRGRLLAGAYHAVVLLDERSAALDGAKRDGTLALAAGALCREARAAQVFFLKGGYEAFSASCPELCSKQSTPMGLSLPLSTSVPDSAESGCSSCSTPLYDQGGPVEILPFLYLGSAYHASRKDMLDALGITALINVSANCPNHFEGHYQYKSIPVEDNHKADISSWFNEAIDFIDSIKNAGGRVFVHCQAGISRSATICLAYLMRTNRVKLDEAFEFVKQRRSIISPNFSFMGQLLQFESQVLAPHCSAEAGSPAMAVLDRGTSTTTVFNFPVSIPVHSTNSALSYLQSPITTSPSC
PKA inh – PKA (human) kinase inhibition; P17612; PKA Kemptide phosphorylation, Kinase-Glo ATP luminescence; inhibition, % at 6 µM; 0.1% of 65,000 active;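 active = inhibition above the screen-wide mean inhibition plus 3 SD, cut at about 21% in these data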
ROCK2 inh – blocks human Rho kinase 2 activity. AID 604. purified ROCK2, Kinase-Glo ATP depletion luminescence. O75116. inhibition, % at 6 µM. 0.35% of 60,000 active;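 active = inhibition above the screen-wide mean inhibition plus 3 SD, cut at about 18% in these data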
Hsp90 inh – displaces geldanamycin probe from tumor Hsp90. AID 429. P07900. inhibition, % at 30 µM. 0.35% of 64,000 active. NCI-N417 lysate Hsp90, Cy3B-geldanamycin FP displacement;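 active = inhibition above 50%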
Redox H2O2 0p5DTT – redox cycling H2O2 generation, Cdc25B counter-screen; shares compounds with Cdc25B block; cell-free redox cycling H2O2 generation, 0.5 mM DTT; EC50, µM; 50% of 30 active; AID 682; in the data active = EC50 below about 30 µM
Redox H2O2 1DTT – generates H2O2 by redox cycling in 1 mM DTT; shares compounds with Cdc25B block; cell-free redox cycling H2O2 generation; EC50, µM; 30 tested, under 10 active; in the data active = EC50 below about 50 µM
Redox H2O2 – generates H2O2 by redox cycling in DTT; EC50, µM; 60 tested, under 10 active; shares compounds with MKP-1 inh; AID 672; Redox cycling H2O2 generation, phenol red/HRP; call rule not given here
Of the large screens only hits and unclear results are named; the others gave an inactive call (follow-up assays come after a bar, where shown). In the library only some 1% were active in any assay of this set; here they are far more common.

COc1cc(/C=C(/C#N)c2ccc(F)cc2)ccc1OCc1ccc(C(=O)O)o1	MKP-1 inh 62 | Redox H2O2 inactive
O=C(NC1(O)C(=O)c2ccccc2C1=O)c1ccccc1	Cdc25B block 96, MKP-1 inh 62, Hsp90 inh 73 | Redox H2O2 0p5DTT 29 | Redox H2O2 1DTT inactive | Redox H2O2 inactive
CCOc1ccccc1NC(=O)C1CCCN(C(=O)NCc2ccccc2)C1 (stereo unspecified)	none
CC(C)Cn1c(N)c(C(=O)COC(=O)c2cc(-c3ccco3)nc3ccccc23)c(=O)n(C)c1=O	MKP-1 inh 51 (no result: SK-BR-3 tox 24h) | Redox H2O2 inactive
Cc1nc2c(C(=O)NCCC3=CCCCC3)c[nH]n2c(=O)c1Cl	MKP-1 inh 54 (no result: SK-BR-3 tox 24h, ROCK2 inh) | Redox H2O2 inactive
Cc1ccsc1C(=O)OCC(=O)N1CCOCC1	none (no result: SK-BR-3 tox 24h)
CC(C)(C)N1C(=O)Cc2c1nc(N)c1c(N)nc(N3CCCCC3CO)c(C#N)c21 (stereo unspecified)	MKP-1 inh 53 (no result: SK-BR-3 tox 24h) | Redox H2O2 inactive
Cc1nc2c(C(=O)NCc3ccc4c(c3)OCO4)c[nH]n2c(=O)c1Cl	none (no result: SK-BR-3 tox 24h, ROCK2 inh)
CC1=C(/C=C/C(C)=C/C=C/C(C)=C/C(=O)O)C(C)(C)CCC1	MKP-1 inh 56 | Redox H2O2 inactive
CCOc1ccc2noc3c2c1C(=O)c1ccccc1-3	Cdc25B block 92, MKP-1 inh 65 (no result: SK-BR-3 tox 24h) | Redox H2O2 0p5DTT inactive | Redox H2O2 1DTT inactive | Redox H2O2 inactive
O=C(O)/C(=C1/OC(=O)c2ccccc21)c1ccccc1	none
CCCCn1c(SCC(=O)c2ccc(OC)cc2OC)nc2cc(S(N)(=O)=O)ccc21	MKP-1 inh 54 (no result: SK-BR-3 tox 24h) | Redox H2O2 inactive
Cc1cn[nH]c1	none (no result: SK-BR-3 tox 24h, Cdc25B block, MKP-1 inh, PKA inh, ROCK2 inh)
O=C1C=C(NCc2ccc(Cl)c(Cl)c2)CC1	MKP-1 inh 70 (no result: SK-BR-3 tox 24h) | Redox H2O2 inactive
O=C(C1CC1)N1CCc2cc(Br)cc(S(=O)(=O)NCC3COc4ccccc4O3)c21 (stereo unspecified)	none (no result: ROCK2 inh, Hsp90 inh)
Cc1nn(-c2ccccc2)c(C)c1C(=O)OCC(=O)c1c(N)n(CC(C)C)c(=O)n(C)c1=O	none (no result: SK-BR-3 tox 24h)
Cc1ccc(S(=O)(=O)NC(=O)c2cc(C)n(CCCn3ccnc3)c2C)cc1	none (no result: SK-BR-3 tox 24h)
Cc1nc2ccc(Cl)cc2nc(C)/c1=N\O	none
CC1Cc2ccccc2N1C(=O)C1CCCN(S(=O)(=O)c2cccc3nsnc23)C1 (stereo unspecified)	none (no result: SK-BR-3 tox 24h)
O=C(OC1CCCCC1)c1ccc2c(c1)C1C=CCC1C(C(=O)O)N2 (stereo unspecified)	Cdc25B block 63, MKP-1 inh 52 | Redox H2O2 0p5DTT inactive | Redox H2O2 1DTT inactive | Redox H2O2 inactive
CCOc1ccc(-c2cc3nc(C4CCN(C(=O)OC(C)(C)C)CC4)c(C(=O)O)cn3n2)cc1	MKP-1 inh 64 (no result: SK-BR-3 tox 24h) | Redox H2O2 inactive
CCCCn1c(SCc2c(C)noc2C)nc2cc(S(N)(=O)=O)ccc21	none (no result: SK-BR-3 tox 24h)

Assay outcomes as filed in PubChem BioAssay.
